# Several values for one entry are separate records, joined by “and”; a condition that tells them apart may be missing. Identical values can stand only once.
# Test system: HL-1
# Assay: cardiomyocyte survival under oxidative or metabolic stress – cell-based, panel, H9c2 and HL-1, ATP luminescence, set 2, SAR follow-up (AID 651871);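 note: cells exposed to stressor for 2 h before ATP readout; reference of the scale not given here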
# Settings: H9c2/HL-1 cardiomyocytes, H2O2 oxidative stress; with H2O2, run 2, at 79 µM (top of the series)
row,Structure (SMILES),activity (protection/inhibition)
1,COc1cc(-c2cc(C(=O)Nc3cccc(C(=O)NCc4ccccc4)c3)c3ccccc3n2)cc(OC)c1OC,25%
2,COc1ccc2c(c1OC)C(=O)N1c3ccccc3C(=O)N(Cc3cccc(Cl)c3Cl)C21 (centres undefined),-0.168% and -1.52% and -3.02%
3,COc1ccc2nc(-c3cc(OC)c(OC)c(OC)c3)cc(C(=O)NCC(=O)Nc3ccc(C(C)=O)cc3)c2c1,27.5% and 38.9%
4,CCOC(=O)c1cccc(NC(=O)CNC(=O)c2cc(-c3cc(OC)c(OC)c(OC)c3)nc3ccccc23)c1,44%
